In the supplement of paper PMC11417369:
In all, about 25,000 sequences were measured (“ln(normalized median fluorescence intensity)”: median about 6.7, highest 2% from about 10 on). The list comes from a sample in which the highest values are over-represented; it also holds similar and randomly drawn sequences.

The sequences below were run on PfHDP1 homeodomain (GST-tagged) (assay: gcPBM binding intensity (ln(normalized median fluorescence intensity)); higher = stronger DNA binding).
Procedure, shortened: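 After 1 h on an Agilent 4 × 180k array of primer-extended double-stranded 36-bp intergenic genomic probes and negative controls, bound GST-tagged P. falciparum DNA-binding domains were detected with Alexa488 anti-GST antibody and scanned at 488 nm. The domains had been expressed in E. coli, and binding took place in 1× PBS with 1% milk, 0.2 mg/ml BSA, 0.5% salmon testes DNA and 0.03% Triton X-100. Binding intensity is the highest Masliner-normalised natural-log median intensity across replicate spots of either probe orientation.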

Going from “CACTAATATATATACAGTACATAATAAAGTATATAA [XGTACX_site6875]” to “TGTCCAATTTATTGTGCACACCTCAAAAGTGGGTAA [CACACA_site3826]”, the “gcPBM binding intensity (ln)” value rises from 6.16 to 11.1.

First: AATGCACAGCTCTTAGGCAAAAGTGGGTATTTACAC [GTGCAC_negctrl_site579]
Second: TTGGGTATTTTGTGCGCACACACATGCAAAAAGAAA [CACACA_site8299]
The “gcPBM binding intensity (ln)” value of the first is lower: 8.63 for the first, 9.63 for the second.

Going from “TTTTTTTCTAATTATGCACACATATCAAAATATTCA [CACACA_site8886]” to “ATTTTATGAAATGTTGCACACAAAAAACAACATGTT [CACACA_site8408]”, the “gcPBM binding intensity (ln)” value falls from 10.2 to 9.69.

First: ACATGTTTTATGTGCACACAAAGTTGTTATGAGGTT [CACACA_site4031]
Second: TTTATGAAATGTTGCACACAAAAAACAACATGTTTT [CACACA_site1440]
The “gcPBM binding intensity (ln)” value of the first is higher: 10.7 for the first, 9.63 for the second.

Compared with “TATTTTATATGAGGCACACAAATTTTAATTGTTATT [CACACA_site725]”, “ATACATGTTTTATGTGCACACAAAGTTGTTATGAGG [CACACA_site4032]” is higher in “gcPBM binding intensity (ln)” value: 5.99 for the first, 10.8 for the second.

First: TAGTTGCACATGTATACACACAAAAAATATTTTATG [CACACA_site475]
Second: TCTTCATAAAAATAAAGTACATTATATATATAAATA [XGTACX_site3775]
The “gcPBM binding intensity (ln)” value of the first is higher: 10.4 for the first, 6.37 for the second.

Compared with “AAAAAATAGAATATGGGTACTAAAAAGATACAAACA [XGTACX_site4464]”, “AAGTTTAAAGGAATTACACAAACAAGCAAATATATA [CACACA_negctrl_site857]” is higher in “gcPBM binding intensity (ln)” value: 6.84 for the first, 6.92 for the second.

Going from “TCATTAATCAGGTATGCATGCATAACTATTAAAAAT [TGCATGCA_site90]” to “AAAAAACTATTATGTGCATGCACAAGTCAGGTAAAT [TGCATGCA_site791]”, the “gcPBM binding intensity (ln)” value rises from 6.46 to 11.3.

Compared with ACAATTTTATTTAAAGTGCATGTAAAATTAAAACTT, “ATAAAAATATAAACATGTACATAAAAATCTATATAT [XGTACX_site405]” is lower in “gcPBM binding intensity (ln)” value: 7.44 for the first, 6.72 for the second.

Going from “TTTCATTTGTCGTTATGTACTTATTAAATATTATTA [XGTACX_site7709]” to “TTAATACATATATATATATTATATATATATATATAT [TGCATGCA_negctrl_site177]”, the “gcPBM binding intensity (ln)” value rises from 6.92 to 8.89.

Compared with TTCTAAAATTATATAGTGCAATTATATTAATTTTTC, TTATATAATTTAATAGTGCAATTATATTAATTTTTC is lower in “gcPBM binding intensity (ln)” value: 8.98 for the first, 8.66 for the second.

First: ATGATATATTTAATAGTGCACTAATTAAAATTATTA [GTGCAC_site9418]
Second: ATATTTTATATAATAGTGCAAATAATATTAAATAAT
The “gcPBM binding intensity (ln)” value of the first is higher: 10.8 for the first, 9.78 for the second.

Compared with “ATTTTCTTTTCCATAGTGCAATATAATTATCCATCA [GTGCAC_site9547]”, ATATATCATATTATAGTGCATTTATAATAATATTAT is lower in “gcPBM binding intensity (ln)” value: 10.9 for the first, 8.51 for the second.

Compared with TTACAATAAATTATAGTGCAATATTTTATTTAATAT, CTTAAAATATATTTAGTGCATATACTAATATATTAT is lower in “gcPBM binding intensity (ln)” value: 10.6 for the first, 8.9 for the second.

Going from “ATATATATATTTATAGTGCATTTATATTAAAATATC [GTGCAC_site9818]” to “TATATATATATATATATATATATATATATAATATTA [XGTACX_negctrl_site558]”, the “gcPBM binding intensity (ln)” value rises from 8.5 to 9.37.

Going from “TGGAGGATAGTTCACAGTACCCAGTAACTCTACGGA [XGTACX_site4930]” to “TATATATATATAATTGCACACATCAAGTTTGATGTT [CACACA_site1288]”, the “gcPBM binding intensity (ln)” value rises from 6.22 to 9.99.

First: CAAAATGATATGACAACACACAACCTATAGTAAGAC [CACACA_site1287]
Second: ATCATCCAAGATCTTACACACATATTAAATAAATAA [CACACA_site1473]
The “gcPBM binding intensity (ln)” value of the first is higher: 6.91 for the first, 6.66 for the second.

Compared with “AGGCCTTTTAGTATTTCACACACGTAAATGTGTATA [CACACA_site8284]”, “GGAATATATATACATACACACATATATATATATATA [CACACA_site1666]” is higher in “gcPBM binding intensity (ln)” value: 6.43 for the first, 9.32 for the second.

Going from “TACGTAAATTCTAATACACACTATAGGATATTCTGC [CACACA_site7248]” to “TTGTTCTAATATATTGCACACGTAAAAATATAGGTA [CACACA_site8195]”, the “gcPBM binding intensity (ln)” value rises from 6.41 to 10.1.

First: GTTCTAATATATTGCACACGTAAAAATATAGGTAAT [CACACA_site886]
Second: AAAAAAAAAAAACACACACACACACCCAAATATATA [CACACA_site150]
The “gcPBM binding intensity (ln)” value of the first is higher: 10.6 for the first, 6.84 for the second.

First: GGAAAAAATATATGCACACCCCCCAAAAAAAAAAAA [CACACA_site2222]
Second: TGGGAAAAAATATATGCACACCCCCCAAAAAAAAAA [CACACA_site8696]
The “gcPBM binding intensity (ln)” value of the first is lower: 9.67 for the first, 10.6 for the second.

Going from “ATTAAATGTATGACTTGTACATAAAATAAAAAAAAA [XGTACX_site6555]” to “TAAAGGAAATAAAAAACATGCAAATATGAAATATAT [TGCATGCA_site745]”, the “gcPBM binding intensity (ln)” value rises from 6.56 to 6.74.

For “AAATAAAATAATAAAACATGCAAAAATAATGATTTA [TGCATGCA_site415]”, the “gcPBM binding intensity (ln)” value was 6.72.
